Hit rate of the full screen: of about 310,000 compounds, about 14,000 (4.5%) showed an effect of 50% or more. The effect is printed as a negative number. Shown is part of a subset that was picked to be rich in strong results.
The compounds below were run against human ether-à-go-go-related gene (hERG) potassium channel (human, UniProt Q12809) (assay: primary screen, population patch clamp on CHO cells stably expressing hERG; higher = less effect of the substance).
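Note: peak tail current of the secondary pulse compared with the same well before compound.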

Sequence of human ether-à-go-go-related gene (hERG) potassium channel (Q12809 whole entry, looked up): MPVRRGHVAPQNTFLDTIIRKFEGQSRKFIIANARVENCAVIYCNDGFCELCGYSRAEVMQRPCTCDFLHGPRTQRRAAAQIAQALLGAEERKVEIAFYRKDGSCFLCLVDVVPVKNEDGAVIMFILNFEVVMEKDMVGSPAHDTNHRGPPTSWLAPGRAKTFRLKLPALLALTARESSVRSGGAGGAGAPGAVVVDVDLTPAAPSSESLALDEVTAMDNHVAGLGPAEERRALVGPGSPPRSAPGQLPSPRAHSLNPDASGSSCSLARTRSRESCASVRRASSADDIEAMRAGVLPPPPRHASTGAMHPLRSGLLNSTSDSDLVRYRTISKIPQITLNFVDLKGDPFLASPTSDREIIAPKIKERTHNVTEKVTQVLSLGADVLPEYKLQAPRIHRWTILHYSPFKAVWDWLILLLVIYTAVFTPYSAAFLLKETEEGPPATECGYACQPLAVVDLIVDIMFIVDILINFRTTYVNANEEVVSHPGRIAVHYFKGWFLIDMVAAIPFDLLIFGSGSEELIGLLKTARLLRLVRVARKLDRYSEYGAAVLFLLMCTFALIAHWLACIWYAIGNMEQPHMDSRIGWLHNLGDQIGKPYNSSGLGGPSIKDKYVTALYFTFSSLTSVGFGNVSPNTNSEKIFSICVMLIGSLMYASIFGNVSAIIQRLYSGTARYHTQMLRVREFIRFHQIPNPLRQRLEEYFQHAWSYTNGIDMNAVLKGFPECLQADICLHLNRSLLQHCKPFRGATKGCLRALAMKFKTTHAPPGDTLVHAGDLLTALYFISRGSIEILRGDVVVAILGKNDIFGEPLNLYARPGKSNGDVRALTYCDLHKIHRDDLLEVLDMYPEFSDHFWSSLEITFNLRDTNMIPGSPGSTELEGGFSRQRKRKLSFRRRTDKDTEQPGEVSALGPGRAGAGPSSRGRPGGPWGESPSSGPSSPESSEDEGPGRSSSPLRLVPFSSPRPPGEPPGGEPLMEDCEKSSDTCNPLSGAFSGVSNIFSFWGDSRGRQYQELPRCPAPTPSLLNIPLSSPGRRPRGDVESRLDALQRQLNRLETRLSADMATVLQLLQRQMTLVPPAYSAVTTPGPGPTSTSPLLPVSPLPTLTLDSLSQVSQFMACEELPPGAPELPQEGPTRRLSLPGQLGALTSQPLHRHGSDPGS

SMILES	hERG current change (%, negative = inhibition) at 10uM
CC1=C(C(=O)Nc2ccccc2)C(c2ccc3c(c2)OCO3)C2=C(CCCC2=O)N1 (centres unmarked)	-14.2%
O=C(CN1CCOCC1)Nc1ccc(OCc2ccccc2)cc1	-21.3%
CNC(=O)/C(C#N)=C/c1ccc(-c2ccc(OC)cc2[N+](=O)[O-])o1	-1.67%
O=C(O)C1CC=CCC1C(=O)Nc1ccc(Oc2ccc(Cl)cc2)cc1 (centres unmarked)	7.55%
O=C(NC1CCCC1)C(c1ccncc1)N(CCCN1CCOCC1)C(=O)c1ccc(-c2ccccc2)[nH]1 (centres unmarked)	-61.1%
O=C(Nc1cccc(-n2cnnn2)c1)c1cccnc1	4.53%
CCCc1ccc(-c2cc(C(=O)N/N=C/c3ccc([N+](=O)[O-])o3)c3ccccc3n2)cc1	-1.61%
COc1ccc(OC)c(CNC(=O)Cc2c(C(=O)O)[nH]c3ccccc23)c1	15.3%
O=C(C1=C[C@@H](c2ccc(Br)cc2)C[C@@H](OCc2ccc(CO)cc2)O1)N1CCN(Cc2ccc3c(c2)OCO3)CC1	-9.55%
Cn1c(-c2ccccc2)cnc1NCc1ccc(-c2ccccc2)cc1.O=C(O)C(=O)O	-10.4%
CC1c2c([nH]c3ccccc23)CCC1C(=O)O (centres unmarked)	22.4%
Cc1cc(C)n2nc(C(=O)OCCOc3cccc(Br)c3)nc2n1	-21.6%
Cc1ccc(-n2ncc3c2CC(C)(C)CC3NC(=O)CCc2ccncc2)cc1 (centres unmarked)	-72.2%
Fc1ccccc1N1CCN(CCCc2ccccc2)CC1	-64.7%
Cc1ccc(S(=O)(=O)N(C)C)cc1NC(=O)COC(=O)Cc1cccs1	-74.5%
COc1cccc(NC(=O)N2CCC(n3nnc4ccccc43)CC2)c1	-18.8%
O=C(c1cc(N2C(=O)C3C4CCC(C4)C3C2=O)ccc1Cl)N1CCCCCC1 (centres unmarked)	3.82%
C1CCC(OCCN2CCN(CCOC3CCCCC3)CC2)CC1	-37.1%
CC(=O)N1CCN(c2ccc(NC(=O)c3ccc([N+](=O)[O-])cc3Cl)cc2)CC1	-8.49%
CCNC(=S)N1CCC(C(=O)c2ccc(Cl)cc2)CC1	-16.8%
CN(Cc1nccs1)C(=O)c1ccc(OC2CCN(CCc3ccccc3)CC2)cc1	-58.9%
O=C(c1ccc([N+](=O)[O-])cc1)N1CCSC1c1ccccc1Cl (centres unmarked)	7.77%

SMILES	hERG current change (%, negative = inhibition) at 10uM
Cc1cccn2c(=O)c3cc(C#N)c(=O)n(-c4c(C)n(C)n(-c5ccccc5)c4=O)c3nc12	-7.5%
Cc1cccc(-c2noc(-c3ccc4c(c3)OCO4)n2)c1	7.53%
Cc1cccc(C(=O)Nc2ccccc2SCC2CSc3nc4ccccc4c(=O)n32)c1 (centres unmarked)	-80.4%
CN(Cc1cnccn1)Cc1c(C(=O)N2CCc3ccccc3C2)nc2ccc(Cl)cn12	-23.4%
O=C(Nc1nc2ccc(Cl)cc2s1)[C@@H]1CCCN1C(=O)c1cccs1	3.87%
CCN(CC)CCN(CC(=O)N(C1CCCCC1)C1CCCCC1)C(=O)c1ccco1.O=C(O)C(=O)O	23.2%
Cc1cc(=O)n2nc(N3CCC(C(=O)N4CCN(c5ccccc5)CC4)CC3)sc2n1	-11.9%
S=c1[nH]nc(COc2ccccc2)n1/N=C/c1cccc(Br)c1	22.2%
Cc1c(CCOC(=O)CC23CC4CC(CC(C)(C4)C2)C3)sc[n+]1Cc1ccc([N+](=O)[O-])cc1.[Br-]	-87.8%
O=[N+]([O-])c1ccc(CSc2ccc(S(=O)(=O)N3CCCC3)cn2)cc1	-32.6%
FC(F)(F)COc1nc(N/N=C/c2cccnc2)nc(N2CCCCC2c2ccccn2)n1 (centres unmarked)	-60.8%
NC(=O)c1cn(-c2ccccc2)nc1-c1cccnc1	-1.67%
Cc1cc2c(cc1S(=O)(=O)CCC(=O)NC1CCCCC1C)OCC(=O)N2 (centres unmarked)	-53%
COc1ccccc1N1CCN(C2CCN(C(=O)c3ccc(F)cc3)CC2)CC1	-61%
CNCCCOc1ccc(C)cc1Br.O=C(O)C(=O)O	-10.9%
Cc1nc2ccccc2c(C)c1CC(=O)N(C)CC(=O)Nc1cccc(F)c1	-55.9%
Fc1ccc(COc2ccccc2-c2ccnc3ncnn23)cc1	-6.51%
CCOc1ccc(CC(=O)N/N=C/c2cccnc2)cc1OCC	14%
COc1ccc(OC)c(NC(=O)CN2CCN(C(=O)c3ccco3)CC2)c1	-23.7%
CC(C)CN1CCC(=O)N([C@H](CN=[N+]=[N-])Cc2ccccc2)CC1	-22.9%
CCc1cccc(NC(=O)c2cccc3c2C(=O)N(CC2CCCO2)C3)c1 (centres unmarked)	-72.2%
COc1ccc(-n2nc(C(=O)NCC(=O)NCc3ccccc3OC)c3ccccc3c2=O)c(OC)c1	7.07%
